An excerpt weighted towards active compounds, which were near 1.6% of everything screened.
KCNQ2 block – blocks the rat KCNQ2 potassium channel. CHO-K1 KCNQ2, FluxOR thallium flux, 20 min; hits give low values. B-score at 10 µM. actives 1.1% (n = 310,000). AID 2156;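 active means fluorescence ratio B-score at most minus 3 library SDs, with starting brightness B-score within 2 library SDs, cut at about -5.5 in these data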
KCNQ2 pot – KCNQ2 (rat) channel potentiation. O88943. CHO-K1 KCNQ2, FluxOR thallium flux fluorescence; hits give high values. B-score at 10 µM. actives 0.54% (n = 310,000). AID 2239;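 active means fluorescence ratio B-score at least 3 SD of library B-scores, with initial fluorescence B-score within 3 of them, cut at about 5.3 in these data; same plate scores as AID 2156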;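 further: B-score of peak minus minimum over baseline fluorescence ratio after K+ and Tl+ stimulus; positive B-score means potentiation of KCNQ2 with more thallium influx and brighter signal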
Kir21 confirm – confirmation of mouse Kir2.1 potassium channel inhibitors; Tl flux remaining, % of negative control (hits give low values), % at 10 µM; Kir2.1-expressing cells, FluxOR thallium flux fluorescence; hits give low values; actives 41% (n = 2,300); shares compounds with KCNQ2 pot;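 active means Primary-screen hit whose thallium flux fell at least 3 control SD below untreated wells in both duplicates, with normal baseline fluorescence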
HEK293 ctr – alters thallium flux in parental HEK293 cells, Kir2.1 counter-screen. shares compounds with KCNQ2 pot. FluxOR thallium flux fluorescence; 0% = unstimulated blank wells. FluxOR signal as % of negative control (100 = no effect), % at 10 µM. actives 19% (n = 2,300). AID 2105;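 active means dye signal at least 3 control SD above or below untreated wells in both duplicates, raw fluorescence within 3, either direction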;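 further: percent is based on the flux ratio of peak minus minimum fluorescence over baseline F0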
CHO-K1 Tl ctr – parental CHO-K1 activity in KCNQ2 potentiator counter-screen; parental CHO-K1 cells, FluxOR thallium flux fluorescence; zero = vehicle mean+3SD, 100% = vehicle-minus-blank window; shares compounds with KCNQ2 pot; actives 43% (n = 1,200); activity increase over 3SD of controls, % at 10 µM;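 active means signal rise of at least 3 SD above the untreated control mean, in both duplicate wells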;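 further: counter screen of KCNQ2 potentiator hits so any rise reflects channel-independent effects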
KCNQ1 pot spec – selectivity of KCNQ2 potentiators: effect on human KCNQ1 | activation over 3SD threshold, % at 10 µM | CHO KCNQ1 stable, FluxOR thallium flux fluorescence; beyond 3SD, as % of vehicle-control signal | shares compounds with KCNQ2 pot | actives 28% (n = 1,200);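 active means fluorescence ratio rise of at least 3 SD of vehicle wells above their mean, in both replicate wells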
KCNQ2 pot confirm – rat KCNQ2 channel potentiator confirmation; shares compounds with KCNQ2 pot; CHO-KCNQ2 cells, FluxOR thallium flux fluorescence; potentiation, less the hit threshold, % at 10 µM; actives 68% (n = 1,200); AID 2287;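 active means fluorescence ratio rising 3 SD or more over the vehicle control mean in both replicates, plus primary screen hit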;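 further: peak minus minimum thallium fluorescence divided by baseline after K/Tl stimulus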
Kir21 spec – tests whether KCNQ2 potentiators also affect mouse Kir2.1; shares compounds with KCNQ2 pot; HEK293 Kir2.1, FluxOR thallium flux fluorescence; activity over 3SD threshold, % at 10 µM; actives 2% (n = 1,200); AID 2345;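 active means fluorescence ratio rise of at least 3 SD above the vehicle-control mean, seen in both replicates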
KCNQ2 W236L MoA – rat KCNQ2 W236L mutant potentiation by KCNQ2 potentiators | shares compounds with KCNQ2 pot | CHO KCNQ2-W236L, automated patch clamp current | current increase over 3SD of negative controls (%), hits give high values, % at 25 µM | actives 10% (n = 940) | AID 2558;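 active means current increase at least 3 SD of the untreated controls above them in both duplicate recordings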
Target sequence (O88943 whole entry W236L, looked up): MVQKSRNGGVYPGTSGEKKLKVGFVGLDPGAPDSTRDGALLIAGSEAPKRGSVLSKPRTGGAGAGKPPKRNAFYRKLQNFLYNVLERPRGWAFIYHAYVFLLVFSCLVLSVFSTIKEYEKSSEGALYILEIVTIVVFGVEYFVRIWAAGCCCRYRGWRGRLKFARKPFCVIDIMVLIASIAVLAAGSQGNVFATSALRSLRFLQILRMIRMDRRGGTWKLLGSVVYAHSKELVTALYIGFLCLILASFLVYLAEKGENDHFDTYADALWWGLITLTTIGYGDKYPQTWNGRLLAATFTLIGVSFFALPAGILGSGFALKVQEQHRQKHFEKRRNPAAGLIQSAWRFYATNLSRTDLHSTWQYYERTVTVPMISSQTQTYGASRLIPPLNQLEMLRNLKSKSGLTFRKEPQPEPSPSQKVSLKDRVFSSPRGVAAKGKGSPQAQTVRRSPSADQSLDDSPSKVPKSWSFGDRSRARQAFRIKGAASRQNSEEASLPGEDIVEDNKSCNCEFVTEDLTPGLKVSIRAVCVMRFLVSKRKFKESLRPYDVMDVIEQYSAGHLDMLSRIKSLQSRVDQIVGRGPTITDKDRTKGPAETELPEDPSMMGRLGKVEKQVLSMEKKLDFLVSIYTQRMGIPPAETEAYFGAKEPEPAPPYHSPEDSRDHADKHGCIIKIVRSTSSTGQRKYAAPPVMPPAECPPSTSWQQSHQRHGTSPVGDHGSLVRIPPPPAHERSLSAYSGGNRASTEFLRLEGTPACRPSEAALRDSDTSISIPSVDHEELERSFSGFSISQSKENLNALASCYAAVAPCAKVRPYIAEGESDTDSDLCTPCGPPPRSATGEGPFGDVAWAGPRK
Hits are given with their value.

How did CC1Oc2cc3oc4c(O)c(O)ccc4c(=O)c3c(O)c2C1(C)C (stereo not given) do in these assays?
KCNQ2 block: inactive; KCNQ2 pot: 5.39; Kir21 confirm: inactive; HEK293 ctr: inactive; CHO-K1 Tl ctr: inactive; KCNQ1 pot spec: inactive; KCNQ2 pot confirm: inactive; Kir21 spec: inactive

Results for Cc1ccc(-c2cn(S(=O)(=O)c3cccc4nsnc34)nc2N)cc1 ?
KCNQ2 block: inactive; KCNQ2 pot: inactive

What do the screens show for `COc1cc(C)ccc1OCCOCCN(C)Cc1ccccc1`?
KCNQ2 block: inactive; KCNQ2 pot: inactive

What do the screens show for `O=C(CCNS(=O)(=O)c1ccccc1F)N1CCN(C(c2ccccc2)c2ccccc2)CC1`?
KCNQ2 block: inactive; KCNQ2 pot: 16; Kir21 confirm: inactive; HEK293 ctr: inactive; CHO-K1 Tl ctr: inactive; KCNQ1 pot spec: inactive; KCNQ2 pot confirm: 44; Kir21 spec: inactive; KCNQ2 W236L MoA: inactive

What do the screens show for `COc1ccc(CC(=O)Nc2ccc3c(c2)CCC3)cc1`?
KCNQ2 block: inactive; KCNQ2 pot: inactive

What do the screens show for `O=C(c1cccc(COc2ccc(Cl)cc2Cl)c1)N1CCN(c2ccccn2)CC1`?
KCNQ2 block: inactive

Results for O=C(Cn1nnc2ccccc2c1=O)N[C@@H](Cc1ccccc1)C(=O)O ?
KCNQ2 block: inactive

Results for CCOc1cc(CNc2ncn[nH]2)ccc1OCC(=O)NC(C)(C)C ?
KCNQ2 block: inactive

Results for CN1CCN(CC(O)(c2ccc(Cl)cc2)c2ccc(Cl)cc2)CC1 ?
KCNQ2 block: inactive; Kir21 confirm: 50%; HEK293 ctr: inactive

Results for CC(C)(C)OC(=O)NCCc1nnc(SCc2cccc(Cl)c2)o1 ?
KCNQ2 block: inactive; Kir21 confirm: 26%; HEK293 ctr: inactive

What do the screens show for `COc1ccc(CCNc2nc3ccccc3n3cnnc23)cc1OC`?
KCNQ2 block: inactive; KCNQ2 pot: inactive

What do the screens show for `Cc1ccc(C2=NN(C(=O)CCCC(=O)O)C(c3ccc4c(c3)OCO4)C2)cc1` (stereo not given)?
KCNQ2 block: inactive

What do the screens show for `S=C(NCCc1cccc(Cl)c1)NCc1ccccc1`?
KCNQ2 block: inactive; KCNQ2 pot: 7.5; CHO-K1 Tl ctr: 9.3; KCNQ1 pot spec: 41; KCNQ2 pot confirm: 12; Kir21 spec: inactive; KCNQ2 W236L MoA: inactive

How did CCC(C)c1ccc(C(C)NC(=S)NC2CCCCC2)cc1 (stereo not given) do in these assays?
KCNQ2 block: inactive; KCNQ2 pot: 13; CHO-K1 Tl ctr: 57.2; KCNQ1 pot spec: 36.7; KCNQ2 pot confirm: 34.1; Kir21 spec: inactive; KCNQ2 W236L MoA: inactive

How did CSc1nc(-c2ccc(C)cc2)[nH]c1S(=O)(=O)c1ccccc1 do in these assays?
KCNQ2 block: inactive

How did CN(C)c1ccc(C(=O)N=c2sccn2C)cc1[N+](=O)[O-] do in these assays?
KCNQ2 block: inactive

Results for O=C(COC(=O)c1ccc(O)cc1)Nc1ccc(Cl)cc1 ?
KCNQ2 block: inactive; KCNQ2 pot: inactive

How did CCNC1CCS(=O)(=O)C1 (stereo not given) do in these assays?
KCNQ2 block: inactive

What do the screens show for `Cc1n[nH]c(C)c1CCNC(=O)C1CCC(=O)N(CCc2cccc(F)c2)C1` (stereo not given)?
KCNQ2 block: inactive

How did CC(C)CCn1c(=O)c2sccc2n2c(CCCC(=O)N3CCN(c4ccccn4)CC3)nnc12 do in these assays?
KCNQ2 block: inactive

Screens deposited in PubChem by Johns Hopkins Ion Channel Center.
